# Measured values taken from ChEMBL document CHEMBL3988442, “University of Dundee, Small-Polar-MMV Screening Library” (2021).
# For some of these results: Potency and affinity values are given separately.
# How the values were obtained:
# Set-up in all cases: scale not given: direction of the effect not stated beside the values
# [1] = target: Protein translocase subunit SecA (Escherichia coli (strain K12)) (UniProt P10408); assay: Assay to Identify E. coli SecA ATPase Inhibitors; assay type: functional; details: 30 µM
# Sequence of Protein translocase subunit SecA (Escherichia coli (strain K12)) (P10408 whole entry): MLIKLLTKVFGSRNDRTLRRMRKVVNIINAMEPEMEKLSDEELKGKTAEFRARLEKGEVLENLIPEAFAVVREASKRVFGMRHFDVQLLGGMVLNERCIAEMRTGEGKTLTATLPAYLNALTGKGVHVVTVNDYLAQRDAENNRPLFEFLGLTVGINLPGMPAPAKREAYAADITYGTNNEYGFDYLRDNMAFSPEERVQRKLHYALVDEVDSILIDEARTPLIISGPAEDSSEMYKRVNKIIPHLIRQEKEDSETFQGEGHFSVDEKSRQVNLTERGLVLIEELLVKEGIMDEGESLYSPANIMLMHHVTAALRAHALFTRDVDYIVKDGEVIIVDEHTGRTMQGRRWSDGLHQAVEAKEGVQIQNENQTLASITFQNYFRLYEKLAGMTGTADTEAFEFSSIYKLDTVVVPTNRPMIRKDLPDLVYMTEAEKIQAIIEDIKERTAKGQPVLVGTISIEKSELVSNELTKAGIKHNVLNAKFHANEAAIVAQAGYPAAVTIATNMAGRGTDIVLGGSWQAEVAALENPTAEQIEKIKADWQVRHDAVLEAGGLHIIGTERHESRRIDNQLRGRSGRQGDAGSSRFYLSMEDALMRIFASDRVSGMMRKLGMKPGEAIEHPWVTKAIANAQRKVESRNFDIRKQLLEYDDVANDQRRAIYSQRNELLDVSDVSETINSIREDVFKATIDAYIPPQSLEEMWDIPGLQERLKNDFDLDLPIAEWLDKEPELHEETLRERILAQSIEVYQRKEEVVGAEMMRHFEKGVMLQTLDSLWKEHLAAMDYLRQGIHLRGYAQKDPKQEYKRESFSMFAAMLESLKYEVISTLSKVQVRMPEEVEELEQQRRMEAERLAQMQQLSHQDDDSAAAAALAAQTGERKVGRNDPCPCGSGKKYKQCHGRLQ
# [2] = target: T1, Ubiquitin-activating enzyme e1, putative (Leishmania donovani (strain BPK282A1)) (UniProt E9BSI1); assay: Leishmania donovani Ubiquitin Activating Enzyme (LdE1); assay type: functional; details: 30 µM
# T1 sequence (whole entry): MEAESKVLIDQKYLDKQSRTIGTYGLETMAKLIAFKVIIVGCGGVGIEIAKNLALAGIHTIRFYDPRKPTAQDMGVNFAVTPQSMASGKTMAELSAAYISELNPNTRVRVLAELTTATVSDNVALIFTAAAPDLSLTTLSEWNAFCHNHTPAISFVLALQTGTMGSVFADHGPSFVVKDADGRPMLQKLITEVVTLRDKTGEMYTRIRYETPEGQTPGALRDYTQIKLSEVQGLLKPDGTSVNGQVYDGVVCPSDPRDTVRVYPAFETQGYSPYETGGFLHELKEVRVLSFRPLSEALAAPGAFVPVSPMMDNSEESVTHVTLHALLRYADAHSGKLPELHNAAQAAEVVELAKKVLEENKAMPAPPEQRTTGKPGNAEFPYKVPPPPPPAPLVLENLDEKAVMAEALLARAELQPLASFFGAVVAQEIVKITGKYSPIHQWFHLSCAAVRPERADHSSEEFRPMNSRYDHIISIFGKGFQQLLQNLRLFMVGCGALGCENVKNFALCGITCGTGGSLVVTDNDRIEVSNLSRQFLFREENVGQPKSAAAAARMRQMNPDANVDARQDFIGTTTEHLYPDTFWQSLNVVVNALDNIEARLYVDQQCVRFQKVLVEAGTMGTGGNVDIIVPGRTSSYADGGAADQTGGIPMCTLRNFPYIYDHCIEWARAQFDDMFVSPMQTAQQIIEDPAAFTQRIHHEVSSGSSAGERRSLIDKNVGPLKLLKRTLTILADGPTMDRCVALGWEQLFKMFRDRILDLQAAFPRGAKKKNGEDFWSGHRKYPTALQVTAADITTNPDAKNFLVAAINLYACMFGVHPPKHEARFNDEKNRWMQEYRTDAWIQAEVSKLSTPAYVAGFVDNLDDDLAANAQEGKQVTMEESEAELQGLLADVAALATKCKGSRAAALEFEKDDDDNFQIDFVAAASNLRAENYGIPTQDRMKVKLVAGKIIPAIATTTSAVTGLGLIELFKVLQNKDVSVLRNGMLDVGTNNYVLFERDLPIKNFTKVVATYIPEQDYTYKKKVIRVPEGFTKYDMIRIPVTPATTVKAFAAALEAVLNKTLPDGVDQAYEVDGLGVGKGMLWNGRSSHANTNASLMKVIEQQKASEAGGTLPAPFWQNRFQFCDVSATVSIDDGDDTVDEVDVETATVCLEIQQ
# [3] = target: AMP-activated protein kinase, AMPK (Homo sapiens) (UniProt P54646+O43741+P54619+Q9UGJ0+Q9Y478+Q13131+Q9UGI9); assay: AMP-dependent Kinase enzyme assay. An in vitro enzyme assay that detects ADP turnover that is directly proportional to AMPK activity. This uses naive AMPK that is activated during the assay with MK-8722; assay type: functional; details: 30 µM
# [4] = target: Sialic acid-binding Ig-like lectin 9 (Homo sapiens) (UniProt Q9Y336); assay: Hs-Siglec9 ALPHAscreen SOP 20170721; details: 10 µM
# Sequence of Sialic acid-binding Ig-like lectin 9 (Homo sapiens) (Q9Y336 whole entry): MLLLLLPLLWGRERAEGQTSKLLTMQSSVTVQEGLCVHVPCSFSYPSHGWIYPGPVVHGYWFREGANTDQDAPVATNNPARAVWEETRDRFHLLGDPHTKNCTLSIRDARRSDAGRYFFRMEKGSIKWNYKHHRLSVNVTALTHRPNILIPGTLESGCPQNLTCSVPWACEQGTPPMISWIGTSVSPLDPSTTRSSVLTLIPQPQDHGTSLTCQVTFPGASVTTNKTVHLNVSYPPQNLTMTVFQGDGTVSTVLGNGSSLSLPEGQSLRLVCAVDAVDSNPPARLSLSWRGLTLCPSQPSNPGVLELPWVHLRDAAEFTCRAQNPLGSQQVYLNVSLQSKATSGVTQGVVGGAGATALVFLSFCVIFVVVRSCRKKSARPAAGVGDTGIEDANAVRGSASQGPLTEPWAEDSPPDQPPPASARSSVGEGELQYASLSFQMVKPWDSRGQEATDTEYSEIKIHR
# Trypanosoma cruzi = assay: Trypanosoma cruzi phosphomannomutase and mannose-1-phosphate guanylyltransferase assay; assay type: functional; details: 10 µM
# [5] = target: T2, Arginase-2, mitochondrial (Homo sapiens) (UniProt P78540); assay: in vitro enzyme assay to detect the production of urea directly proportional to the activity of Arginase II; assay type: functional; details: 33.3 µM; also: in the data most compounds retested in dose-response had high values
# T2 sequence (whole entry): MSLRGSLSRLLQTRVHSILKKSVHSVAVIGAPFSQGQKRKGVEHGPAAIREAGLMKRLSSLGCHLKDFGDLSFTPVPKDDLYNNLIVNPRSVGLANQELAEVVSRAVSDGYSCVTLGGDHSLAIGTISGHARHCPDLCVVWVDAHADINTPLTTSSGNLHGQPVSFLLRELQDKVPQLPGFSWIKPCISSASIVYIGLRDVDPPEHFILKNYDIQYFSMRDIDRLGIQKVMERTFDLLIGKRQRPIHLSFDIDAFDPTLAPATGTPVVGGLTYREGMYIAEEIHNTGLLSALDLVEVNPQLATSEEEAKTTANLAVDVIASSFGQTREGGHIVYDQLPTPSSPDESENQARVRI
# [6] = target: T3, Proteasome subunit beta (Trypanosoma cruzi) (UniProt O96673); assay: Trypanosoma cruzi proteasome chymotrypsin-like activity (TcProtChymo) assay.; also: in the data most compounds retested in dose-response had high values; assay type: functional; details: 9.37 µM
# T3 sequence (whole entry): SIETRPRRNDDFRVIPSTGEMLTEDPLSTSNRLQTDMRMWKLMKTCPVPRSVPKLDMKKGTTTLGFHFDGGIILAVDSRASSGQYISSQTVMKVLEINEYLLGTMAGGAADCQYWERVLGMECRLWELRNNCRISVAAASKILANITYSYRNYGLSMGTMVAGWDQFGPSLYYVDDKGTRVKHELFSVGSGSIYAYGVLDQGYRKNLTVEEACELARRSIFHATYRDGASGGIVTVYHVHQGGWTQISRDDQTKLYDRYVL
# Homo sapiens = organism: Homo sapiens; assay: To identify inhibition of the IFN signalling (Jak-Stat) pathway via expression of an eGFP reporter gene under the control of an IFN-stimulated response element (ISRE) containing MxA promoter.; assay type: functional; details: 30 µM
# [7] = target: T4, Tyrosyl-tRNA synthetase, putative (Trypanosoma cruzi (strain CL Brener)) (UniProt Q4DSP6); assay: Trypanosoma cruzi tyrosyl tRNA synthetase (TcYRS) _High Tyrosine SOP; assay type: functional; details: 30 µM; also: in the data most compounds retested in dose-response had high values
# T4 sequence (whole entry): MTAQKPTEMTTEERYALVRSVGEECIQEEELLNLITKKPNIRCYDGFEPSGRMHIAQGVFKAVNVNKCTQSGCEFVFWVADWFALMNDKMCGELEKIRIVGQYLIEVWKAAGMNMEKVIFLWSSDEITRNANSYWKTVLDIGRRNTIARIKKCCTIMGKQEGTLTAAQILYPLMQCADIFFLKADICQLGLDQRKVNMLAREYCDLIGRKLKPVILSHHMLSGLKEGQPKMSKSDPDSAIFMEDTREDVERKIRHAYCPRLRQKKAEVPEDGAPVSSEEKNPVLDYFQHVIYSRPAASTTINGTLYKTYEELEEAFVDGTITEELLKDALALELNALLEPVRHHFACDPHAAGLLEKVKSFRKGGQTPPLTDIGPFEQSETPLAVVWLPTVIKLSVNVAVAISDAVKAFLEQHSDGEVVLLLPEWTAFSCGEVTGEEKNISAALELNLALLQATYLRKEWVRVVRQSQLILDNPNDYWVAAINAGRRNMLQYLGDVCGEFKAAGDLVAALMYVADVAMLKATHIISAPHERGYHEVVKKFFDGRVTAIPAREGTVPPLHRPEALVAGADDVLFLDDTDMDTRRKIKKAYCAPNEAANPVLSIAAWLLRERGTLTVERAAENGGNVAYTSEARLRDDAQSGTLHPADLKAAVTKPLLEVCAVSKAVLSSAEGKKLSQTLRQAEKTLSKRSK
# [8] = target: T4, Tyrosyl-tRNA synthetase, putative (Trypanosoma cruzi (strain CL Brener)); assay: Trypanosoma cruzi tyrosyl tRNA synthetase (TcYRS) SOP; assay type: functional; details: 30 µM
# [9] = target: Chromo domain-containing protein 1 (Saccharomyces cerevisiae (strain ATCC 204508 / S288c) (Baker's yeast)) (UniProt P32657); assay: ScCHD-1 Enzyme Inhibition Assay; assay type: functional; details: 30 µM; also: in the data most compounds retested in dose-response had high values
# Sequence of Chromo domain-containing protein 1 (Saccharomyces cerevisiae (strain ATCC 204508 / S288c) (Baker's yeast)) (P32657 whole entry, the tested form may be a part): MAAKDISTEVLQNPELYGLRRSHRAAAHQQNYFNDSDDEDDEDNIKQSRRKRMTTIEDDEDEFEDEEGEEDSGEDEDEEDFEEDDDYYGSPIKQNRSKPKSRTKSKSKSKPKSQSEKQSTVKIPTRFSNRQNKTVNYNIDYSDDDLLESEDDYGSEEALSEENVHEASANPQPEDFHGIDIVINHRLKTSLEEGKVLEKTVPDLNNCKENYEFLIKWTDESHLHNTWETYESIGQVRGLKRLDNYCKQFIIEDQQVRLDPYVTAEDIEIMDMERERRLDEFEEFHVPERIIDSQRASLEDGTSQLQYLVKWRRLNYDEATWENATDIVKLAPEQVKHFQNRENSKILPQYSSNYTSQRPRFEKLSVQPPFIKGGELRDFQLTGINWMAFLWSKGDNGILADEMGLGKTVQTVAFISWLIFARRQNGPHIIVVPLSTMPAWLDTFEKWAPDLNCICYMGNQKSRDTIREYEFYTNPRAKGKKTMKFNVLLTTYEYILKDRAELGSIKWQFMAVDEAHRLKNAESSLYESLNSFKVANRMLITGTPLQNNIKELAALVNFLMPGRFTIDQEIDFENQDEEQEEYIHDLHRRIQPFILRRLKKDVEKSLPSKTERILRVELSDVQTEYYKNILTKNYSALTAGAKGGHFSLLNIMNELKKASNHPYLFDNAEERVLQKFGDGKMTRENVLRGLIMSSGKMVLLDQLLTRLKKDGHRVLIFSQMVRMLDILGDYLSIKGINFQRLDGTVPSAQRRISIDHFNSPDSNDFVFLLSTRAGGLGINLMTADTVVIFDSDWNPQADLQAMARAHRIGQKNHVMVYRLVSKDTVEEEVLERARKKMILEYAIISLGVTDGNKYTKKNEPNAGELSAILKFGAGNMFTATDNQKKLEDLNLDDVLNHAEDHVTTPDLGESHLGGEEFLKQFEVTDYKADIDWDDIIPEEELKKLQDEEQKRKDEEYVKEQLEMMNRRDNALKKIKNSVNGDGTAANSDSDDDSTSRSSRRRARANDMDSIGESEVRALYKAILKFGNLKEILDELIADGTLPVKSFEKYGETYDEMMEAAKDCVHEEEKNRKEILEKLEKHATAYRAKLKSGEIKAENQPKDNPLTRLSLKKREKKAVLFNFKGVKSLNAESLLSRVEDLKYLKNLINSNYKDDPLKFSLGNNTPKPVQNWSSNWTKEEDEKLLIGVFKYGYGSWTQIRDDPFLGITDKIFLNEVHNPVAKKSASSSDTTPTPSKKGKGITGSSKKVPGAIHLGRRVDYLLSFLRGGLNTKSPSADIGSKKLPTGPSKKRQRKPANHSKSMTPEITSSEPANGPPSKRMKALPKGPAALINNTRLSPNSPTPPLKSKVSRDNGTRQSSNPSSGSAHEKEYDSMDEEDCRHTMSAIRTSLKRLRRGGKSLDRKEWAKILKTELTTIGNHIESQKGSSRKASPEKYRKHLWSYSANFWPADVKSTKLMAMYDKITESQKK
smiles,measurement,setting,value
Cc1nccc(C2CN(Cc3cc[nH]n3)CCO2)n1 (stereo not drawn),Percent Effect,[1],-1.51%
same,Percent Effect,[2],1.35%
same,Percent Effect,[3],9.42%
same,Percent Effect,[4],3.04%
same,Percent Effect,Trypanosoma cruzi,-1.98%
same,Percent Effect,[5],-1.16%
same,Percent Effect,[6],4.84%
same,Percent Effect,Homo sapiens,-10.9%
same,Percent Effect,[7],0%
same,Percent Effect,[8],3.9%
same,Percent Effect,[9],-12.4%
COC(=O)N1CCc2ccc(NC(=O)c3cn(C)nn3)cc2C1,Percent Effect,[1],-6.1%
same,Percent Effect,[2],10.4%
same,Percent Effect,[3],2.87%
same,Percent Effect,[4],5.76%
same,Percent Effect,Trypanosoma cruzi,2.07%
same,Percent Effect,[5],-49.7%
same,Percent Effect,[6],9.92%
same,Percent Effect,Homo sapiens,12.5%
same,Percent Effect,[7],5.29%
same,Percent Effect,[8],8.97%
same,Percent Effect,[9],90.7%
CNC(=O)c1cc2c(nc1N(C)C)CCN(S(=O)(=O)CC(C)C)CC2,Percent Effect,[1],-2.25%
same,Percent Effect,[2],5.2%
same,Percent Effect,[3],7.84%
same,Percent Effect,[4],6.98%
same,Percent Effect,Trypanosoma cruzi,-2.27%
same,Percent Effect,[5],-5.81%
same,Percent Effect,[6],3.83%
same,Percent Effect,Homo sapiens,-12.4%
same,Percent Effect,[7],-9.52%
same,Percent Effect,[8],1.28%
same,Percent Effect,[9],-2.31%
COc1ncccc1C(=O)NCC(C)Oc1cccnc1 (stereo not drawn),Percent Effect,[1],-3.65%
same,Percent Effect,[2],5.41%
same,Percent Effect,[3],1.52%
same,Percent Effect,[4],2.58%
same,Percent Effect,Trypanosoma cruzi,0.386%
same,Percent Effect,[5],1.91%
same,Percent Effect,[6],4.83%
same,Percent Effect,Homo sapiens,-3.73%
same,Percent Effect,[7],6.88%
same,Percent Effect,[8],12.2%
same,Percent Effect,[9],-3.26%
CCn1c(C)nnc1CN(C)C1CCN(CCn2cccn2)C1 (stereo not drawn),Percent Effect,[1],-1.14%
same,Percent Effect,[2],15.6%
same,Percent Effect,[3],0.0585%
same,Percent Effect,[4],-11.5%
same,Percent Effect,Trypanosoma cruzi,-0.686%
same,Percent Effect,[5],-1.05%
same,Percent Effect,[6],17.9%
same,Percent Effect,Homo sapiens,20.6%
same,Percent Effect,[7],14.3%
same,Percent Effect,[8],23.5%
same,Percent Effect,[9],-17.4%
COC(=O)c1ccccc1NC(=O)c1nc2ccccc2n(C)c1=O,Percent Effect,[1],-1.59%
same,Percent Effect,[2],10.4%
same,Percent Effect,[3],1.48%
same,Percent Effect,[4],-0.871%
same,Percent Effect,Trypanosoma cruzi,5.82%
same,Percent Effect,[5],1.94%
same,Percent Effect,[6],6.79%
same,Percent Effect,Homo sapiens,17%
same,Percent Effect,[7],4.23%
same,Percent Effect,[8],16.7%
same,Percent Effect,[9],-8.57%
COC(=O)c1cccc(OCCn2nc(-c3cccs3)oc2=O)c1,Percent Effect,[1],-3.91%
same,Percent Effect,[2],-5.41%
same,Percent Effect,[3],-4.63%
same,Percent Effect,[4],7.61%
same,Percent Effect,Trypanosoma cruzi,-4.36%
same,Percent Effect,[5],-3.14%
same,Percent Effect,[6],1.44%
same,Percent Effect,Homo sapiens,22.8%
same,Percent Effect,[7],-16.8%
same,Percent Effect,[8],-6.1%
same,Percent Effect,[9],3.23%
CCOCCOC(C)C(=O)NCc1cn2cc(Br)ccc2n1 (stereo not drawn),Percent Effect,[1],-0.315%
same,Percent Effect,[2],0%
same,Percent Effect,[3],8.27%
same,Percent Effect,[4],0.478%
same,Percent Effect,Trypanosoma cruzi,1.27%
same,Percent Effect,[5],1.18%
same,Percent Effect,[6],9.68%
same,Percent Effect,Homo sapiens,-18%
same,Percent Effect,[7],5.32%
same,Percent Effect,[8],10.4%
same,Percent Effect,[9],-1.5%
